Bioassay records: PubChem, National Center for Advancing Translational Sciences (NCATS)
Pf growth 48h = inhibits P. falciparum growth in the first generation, 48 h; P. falciparum luciferase growth in erythrocytes, 48 h; Potency, µM (top dose mostly 28.7 µM), for the others: at the highest dose activity change, negative = inhibition, hits mostly inhibitors; 5.9% of 310,000 active; AID 504832; note: potency is the fitted concentration of half-maximal effect; % is set by controls: 0 for no effect and ±100 for the full control effect
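Read-out is firefly luciferase luminescence from an integrated reporter in P. falciparum, so falling signal marks reduced parasite growth. Infected erythrocytes were at 2% hematocrit and 0.1% parasitemia (final) in Albumax-supplemented RPMI 1640.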
Pf growth 96h = P. falciparum growth inhibition at 96 hour, primary screen for plastid delayed-death inhibitors | P. falciparum luciferase reporter growth, 96 h | Potency, µM (titrated, usually from 28.7 µM), for the others: at the highest dose activity change, negative = inhibition, hits mostly inhibitors | 6.9% of 320,000 active | AID 504834; note: potency is the fitted concentration of half-maximal effect; % is set by controls: 0 for no effect and ±100 for the full control effect
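Delayed-death screen, second-generation endpoint: infected erythrocytes, 2% hematocrit, 0.05% parasitemia final; 96 hours at 37 C, 5% CO2; luciferase detection reagent; luminescence decrease equals reduced growth.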
HCMV antiviral = blocks human cytomegalovirus replication; 4.5% of 410,000 active; HFF cells, HCMV-luciferase reporter, 72 h; stronger effect = lower value; activity change, negative = inhibition, % at 57.5 µM; in the data active = activity change below about -60%; inconclusive = no clear call, values can overlap the other calls; inactive = above about -39%; note: % is set by controls: 0 for no effect and ±100 for the full control effect
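Compounds were evaluated in HFFs infected with an HCMV luciferase reporter virus (MOI 1 PFU/cell). Luciferase in lysates collected 72 h post infection served as the replication measure.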
Cycloheximide cs = counter-screen for Shiga toxin inhibitors: cycloheximide protein synthesis inhibition; cell reporter, cycloheximide protein synthesis inhibition counterscreen; max response, %; 12% of 300,000 active; in the data active = max response mostly above about 13%, no sharp cut-off; inactive = mostly below about 14%; note: read at 38.3 µM for the half of the compounds with a filed dose; 0% is about no effect
HCV inhibitor = inhibitors of hepatitis C virus infection; Huh7.5.1 HCVcc-Cre infection, luciferase reporter, 44 h; Potency, µM (highest dose often 41.8 µM), for the others: top-dose activity change, negative = inhibition, actives largely listed as inhibitors; 3.4% of 340,000 active; AID 651820; note: potency is the fitted concentration of half-maximal effect; % is set by controls: 0 for no effect and ±100 for the full control effect
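1,000 cells/well; 4 h culture; + compound; + HCVcc-Cre (~0.5 moi); 44 h; luciferase substrate, RT 15 min; read 15 sec.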
Shiga inhibitor = blocks Shiga toxin action in Vero cells. inhibition, % at 38.7 µM. Vero cells, Shiga toxin protein synthesis inhibition reporter. 9.2% of 290,000 active; in the data active = inhibition mostly above about 28%, no sharp cut-off; inactive = mostly below about 43%; note: 0% is about no effect
The depositor's hits bear a star; i = inactive; ? = inconclusive; . = no result given; [ ] = dose if it differs, or a comment. Sampled rows, rich in hits. Any-hit rate of the full collection: about 21%. Unless noted, calls come from the whole dose curve; as a rule, active = well fitted inhibition curve with a large enough effect; inconclusive = small, poorly fitted or top-dose-only effect, or another doubt; inactive = no such curve, though single readings can be large or run the other way.

SMILES | Pf growth 48h | Pf growth 96h | HCMV antiviral | Cycloheximide cs | HCV inhibitor | Shiga inhibitor
O=c1c2ccccc2nc(/C=C/c2cccc(Br)c2)n1CCCO | ? | 13.1µM* | -92.1* | 0.3 | ? | -13.7
CCC(=O)Nc1ccc(C(=O)CSc2nnc(-c3ccccc3F)n2C2CC2)cc1 | 2.62µM* | 2.94µM* | -37.0 | 1.1 | -5.8% | -13.3
Cc1cc(-c2cccs2)n[nH]1 | 7.1% | . | 25.5 | 13.8 | 5.7% | 28.5
CCOC(=O)C1CCCN(S(=O)(=O)c2ccc3c(c2)CC(C)N3C(=O)C2CC2)C1 (stereo not drawn) | -17.9% | 10.4µM* | 13.6 | 11.8 | ? | 1.0
Cc1noc(C)c1CCC(=O)Nc1cc(C(=O)O)ccc1Cl | . | . | -18.8 | . | . | .
O=C(CCNS(=O)(=O)c1ccc2[nH]c(=O)oc2c1)Nc1ccccc1 | 15.1% | 4.2% | . | -7.5 | 4.8% | 7.8
CC(=NCCc1ccccc1)c1c(O)n(C)c(=O)n(C)c1=O | 5.9% | -21.6% | ? | -0.6 | 15.5% | 8.5
O=C(CSc1nccn1-c1ccccc1)c1ccc(Br)cc1 | -2.2% | 29.6% | 33.8 | 15.7* | -6.0% | 39.2*
CCCCOc1ccc(C(=O)N/C(=C\c2ccc(Br)cc2)C(=O)NC2CCCCC2)cc1 | . | . | -4.5 | . | . | .
C[C@]12c3[nH]c4cc(-c5ccco5)ccc4c3CCN1C(=O)[C@@H](CC(=O)NCC13CC4CC(CC(C4)C1)C3)C[C@@H]2C(=O)N1CCOCC1 | . | . | -29.4 | . | 25.1µM* | .
Fc1ccc(-c2cc(C(F)(F)F)nc(NCc3ccccc3)n2)cc1 | . | . | -20.2 | . | . | .
CC(=O)c1ccc(N2CCN(c3ccc4cc(S(=O)(=O)N5CCCCC5)ccc4n3)CC2)cc1 | . | . | -3.5 | . | . | .
COc1ccc(NC(=O)C(=O)N/N=C/c2cccnc2)cc1 | 3.3% | ? | -15.8 | -0.9 | 0.8% | 2.4
Cc1ccc(-n2nnnc2SC(C)C(=O)Nc2ccc(Cl)cn2)cc1 (stereo not drawn) | ? | 9.28µM* | -24.2 | 9.5 | -10.2% | 10.0
O=C(CN1CCN(CC(=O)Nc2ccccc2Cl)CC1)Nc1ccc2c(c1)OCCO2 | ? | -16.2% | -7.3 | 3.3 | 0.0% | 6.1
O=C(CCCCl)Nc1nc(-c2ccc3c(c2)OCCO3)cs1 | 138.4% | 123.1% | 117.2 | 30.9* | -10.3% | 69.8*
CCOC(=O)c1ccc(NC(=O)c2c(-c3c(F)cccc3Cl)noc2C)cc1 | . | . | -5.7 | . | . | .
CC(C(=O)Nc1cc([N+](=O)[O-])ccc1Cl)N1CCN(c2ccccc2O)CC1 (stereo not drawn) | 6.57µM* | ? | 50.8 | 1.3 | ? | -6.9
CCc1cc(=O)oc2cc(C)cc(OCC(=O)NC3CC3)c12 | 11.7µM* | ? | -2.1 | -8.9 | 8.7% | -0.9
Cc1nc2ccccc2n1CC(=O)NC(C)C1CC2CCC1C2 (stereo not drawn) | ? | ? | -64.8* | 7.2 | ? | -1.7
CCCCNS(=O)(=O)c1ccc(NC(=O)c2c(-c3ccccc3)noc2C)cc1 | . | . | -16.1 | . | . | .
O=C(Cc1ccccc1)N1CCCC(c2nc(-c3ccc(S(=O)(=O)N4CCCC4)cc3)no2)C1 (stereo not drawn) | . | 8.28µM* | -39.4 | -1.6 | ? | -7.6
COc1ccc(-n2cnc3cc(NC(=O)c4ccco4)ccc32)cc1 | . | 2.33µM* | . | 20.8 | -25.7% | -10.3
O=C(O)C1CCCCN1C(=O)c1ccc(S(=O)(=O)N2CCCCCC2)cc1 (stereo not drawn) | 13.3% | -4.3% | 0.0 | . | 13.6% | .
CN(CCc1ccccc1)C(=O)c1ccc(NC(=O)Cc2ccc(NC(=O)C3CCCN(C(=O)C4CCCC4)C3)cc2)cc1 (stereo not drawn) | . | . | -68.1* | . | ? | .
SMILES | Pf growth 48h | Pf growth 96h | HCMV antiviral | Cycloheximide cs | HCV inhibitor | Shiga inhibitor
CN(C)CCCNC(=O)C[C@H]1C[C@H](C(=O)N2CCOCC2)[C@@]2(CCC3CCCC3)c3[nH]c4cc(-c5ccco5)ccc4c3CCN2C1=O | . | . | ? | . | 7.94µM* | .
COc1ccc(N2CCN(C(=O)CN(c3cccc(OC)c3)S(=O)(=O)c3ccccc3)CC2)cc1 | 13.1µM* | ? | 26.6 | -3.7 | ? | -1.4
Cc1ccc2nc(N(Cc3cccnc3)C(=O)COc3ccccc3)sc2c1 | . | . | -5.0 | . | . | .
COc1ccc(N2CCN(C(=O)c3ccc4c(c3)N(Cc3cccc(Cl)c3)C(=O)c3ccccc3S4(=O)=O)CC2)cc1 | . | . | -38.2 | . | . | .
CCNc1nc(NCC)nc(ON=C(C)C)n1 | 3.7µM* | 2.08µM* | . | -1.4 | . | -7.8
Cc1ccc(NC(=O)N2CCc3ccccc3C2)cc1 | . | 205.9% | 107.9 | 48.0* | . | 57.8*
Cc1ccc(OC(=O)c2cc(-c3ccc4c(c3)OCCO4)on2)c(C)c1 | . | . | -18.1 | . | . | .
COCCNC(=O)C(c1ccc(C)o1)N(C(=O)c1snc(C(N)=O)c1N)c1cc(C)cc(C)c1 (stereo not drawn) | ? | . | -78.5* | -1.1 | -9.5% | 43.4
COc1ccc(N(Cc2nc3cc(C)c(C)cc3[nH]2)Cc2nc3cc(C)c(C)cc3[nH]2)cc1 | . | . | 20.3 | . | . | .
CC(C)(C)Cc1nnc(NC(=O)c2ccco2)s1 | 18.7% | ? | 136.8 | 32.4* | 17.1% | 42.2*
Cc1ccnc(NC(=S)N2CCN(c3cccc(C(F)(F)F)c3)CC2)c1 | ? | ? | -38.2 | 7.3 | ? | 25.8
COc1cc(/C=N/n2c(=S)[nH]nc(C)c2=O)cc([N+](=O)[O-])c1O | 64.0% | 14.7µM* | -4.0 | -7.4 | 0.9% | 10.6
Cc1cccc(/C=N\NC(=O)c2ccc(Cl)cc2)c1O | ? | -20.5% | -101.2* | 61.8* | ? | 82.3*
c1ccc(CCNCCCOc2cccc3ccccc23)cc1 | 3.1% | 0.8% | 7.2 | -3.6 | ? | .
O=S(=O)(NCc1ccccc1)c1cc(Br)ccc1Br | . | . | -26.9 | . | . | .
CCOC(=O)c1sc(NC(=O)c2ccc(C)o2)nc1C | . | 53.9% | 74.3 | 28.2* | ? | 43.2*
O=C(c1cc2cc(Cl)ccc2[nH]1)N1CCc2ccccc2C1 | ? | -55.1% | 11.5 | 8.0 | ? | 6.9
Cc1ccc(NC(=O)C[n+]2ccccc2)cc1C | 13.9% | 9.28µM* | 11.3 | -1.5 | 10.7% | 7.4
Cc1c(/C=N/NC(=O)C2(O)c3ccccc3-c3ccccc32)cnn1C | ? | -1.6% | ? | -1.8 | -0.7% | 8.5
Cc1cccn2c(=O)nc(SCC(=O)NCCc3ccccc3)nc12 | 15.6% | -13.1% | -11.4 | . | 17.7% | .
Cc1cccc(OCCCCn2c(C3CC(=O)N(c4ccccc4Cl)C3)nc3ccccc32)c1 (stereo not drawn) | . | . | -21.2 | . | . | .
CC(=O)N(C)c1ccc(OCC(O)Cn2c(C)nc3ccccc32)cc1 (stereo not drawn) | ? | ? | -24.5 | -5.4 | 11.2µM* | -8.9
CCOC(=O)C(C(=O)Nc1ccccn1)C1CCCCC1 (stereo not drawn) | 5.6% | 9.28µM* | -10.7 | -1.5 | -0.4% | 11.5
CC(C)N(C(=O)[C@H]1C[C@H](CC(=O)NCCCN(C)C)C(=O)N2CCc3c([nH]c4cc(-c5ccco5)ccc34)[C@]12C)C(C)C | . | . | -24.2 | . | 8.91µM* | .
